Measurements reported in PubChem BioAssay (NCATS).
Records with an inconclusive call do not appear. The source made the active and inactive calls. The call rests on the fitted dose curve; in most records, active means well fitted curve in the direction sought with a large enough effect; inconclusive means small, poorly fitted or top-dose-only effect, or another doubt; inactive means no such curve, though single readings can be large; an effect the other way counts as inactive or inconclusive.

Experiments:
[1] = biological target: ATP-dependent 6-phosphofructokinase (Trypanosoma brucei brucei) (UniProt O15648); experiment: qHTS Assay to Find Inhibitors of T. brucei phosphofructokinase: hit validation (AID 492961);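 further: luminescence reports ADP formed as PFK phosphorylates fructose-6-phosphate with ATP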; settings: T. brucei PFK, ADP-Glo luminescence; series mostly up to 51.4 µM
Sequence of ATP-dependent 6-phosphofructokinase (Trypanosoma brucei brucei) (O15648 whole entry, looked up): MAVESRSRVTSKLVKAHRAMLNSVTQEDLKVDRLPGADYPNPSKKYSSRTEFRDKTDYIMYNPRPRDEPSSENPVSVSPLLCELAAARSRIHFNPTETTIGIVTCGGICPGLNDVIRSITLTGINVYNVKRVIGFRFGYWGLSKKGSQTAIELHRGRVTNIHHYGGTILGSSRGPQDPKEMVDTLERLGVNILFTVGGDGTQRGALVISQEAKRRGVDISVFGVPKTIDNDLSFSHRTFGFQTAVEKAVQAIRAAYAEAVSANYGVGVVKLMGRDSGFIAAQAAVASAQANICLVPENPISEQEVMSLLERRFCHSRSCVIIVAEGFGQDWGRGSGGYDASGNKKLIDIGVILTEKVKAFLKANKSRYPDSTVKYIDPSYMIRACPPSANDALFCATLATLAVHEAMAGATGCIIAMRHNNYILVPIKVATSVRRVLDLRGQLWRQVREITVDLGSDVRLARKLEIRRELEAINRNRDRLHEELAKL
Procedure, shortened: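 In this biochemical qHTS validation, titrated compounds were tested against 1.25 nM PFK with 0.1 mM ATP and 0.5 mM F6P. Percent activity came from controls lacking or containing enzyme.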

[2] = biological target: Chromobox protein homolog 1 (Homo sapiens) (UniProt P83916); experiment: qHTS Validation Assay for Inhibitors of HP1-beta Chromodomain Interactions with Methylated Histone Tails (AID 488953); settings: HP1-beta chromodomain / methylated histone peptide binding assay; series mostly up to 114 µM; further: nearly all actives have a fitted effect of over 50% in size; further: potency means the concentration at half of the fitted maximal effect
Sequence of Chromobox protein homolog 1 (Homo sapiens) (P83916 whole entry, looked up): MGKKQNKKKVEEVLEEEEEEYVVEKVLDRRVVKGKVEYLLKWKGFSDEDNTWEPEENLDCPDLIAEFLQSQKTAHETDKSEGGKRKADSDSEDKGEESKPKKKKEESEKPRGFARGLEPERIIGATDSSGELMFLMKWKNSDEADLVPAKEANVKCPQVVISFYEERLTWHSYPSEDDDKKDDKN
Procedure, shortened: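 AlphaScreen proximity readout: streptavidin donor and Ni-chelate acceptor beads, 10 ug/mL final, 30 min dark, RT. Complex of 50 nM HP1-beta and 50 nM b-H3(1-18)K9me3 formed 30 min, then compound-treated 30 min; PBS pH 7.4/0.01% Tween-20.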

[3] = biological target: Methanococcus maripaludis chaperonin (MmCpn) (UniProt Q6LX38); experiment: High-Throughput Screening for Modulators of Cytosolic Chaperonin Activity: MmCpn Primary Screen (AID 488978); settings: Purified MmCpn ATPase activity, ADP HTRF detection, 10 min; series mostly up to 76.9 µM
Sequence of Methanococcus maripaludis chaperonin (MmCpn) (Q6LX38 1-543): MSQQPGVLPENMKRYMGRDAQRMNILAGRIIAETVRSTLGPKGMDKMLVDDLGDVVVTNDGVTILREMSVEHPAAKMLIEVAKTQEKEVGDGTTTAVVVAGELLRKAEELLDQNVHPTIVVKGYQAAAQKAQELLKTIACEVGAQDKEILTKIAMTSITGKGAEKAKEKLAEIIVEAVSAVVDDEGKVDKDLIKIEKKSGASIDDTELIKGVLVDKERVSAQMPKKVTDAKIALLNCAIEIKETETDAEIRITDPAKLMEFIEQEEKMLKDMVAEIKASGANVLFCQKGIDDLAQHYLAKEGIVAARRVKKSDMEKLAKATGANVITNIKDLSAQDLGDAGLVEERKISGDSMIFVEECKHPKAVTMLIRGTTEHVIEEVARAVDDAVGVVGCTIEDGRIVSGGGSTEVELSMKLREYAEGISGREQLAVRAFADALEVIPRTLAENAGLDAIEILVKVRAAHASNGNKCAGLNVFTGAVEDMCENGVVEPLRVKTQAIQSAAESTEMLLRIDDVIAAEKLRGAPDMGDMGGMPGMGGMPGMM
Procedure, shortened: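 HTRF readout (320 nm excitation, 590/665 nm emission) of ADP generated by 50 nM MmCpn hydrolysing 30 uM ATP during 10 min at 37C; compound preincubated 5 min RT.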

[4] = biological target: Transient receptor potential cation channel subfamily V member 1 (Homo sapiens) (UniProt Q8NER1); experiment: HTS Assay for Compounds that Act as Enhancers of the Vanilloid Receptor 1 (AID 488979); settings: TRPV1-expressing cells, enhancer of channel activity; series mostly up to 41.7 µM
Sequence of Transient receptor potential cation channel subfamily V member 1 (Homo sapiens) (Q8NER1 whole entry, looked up): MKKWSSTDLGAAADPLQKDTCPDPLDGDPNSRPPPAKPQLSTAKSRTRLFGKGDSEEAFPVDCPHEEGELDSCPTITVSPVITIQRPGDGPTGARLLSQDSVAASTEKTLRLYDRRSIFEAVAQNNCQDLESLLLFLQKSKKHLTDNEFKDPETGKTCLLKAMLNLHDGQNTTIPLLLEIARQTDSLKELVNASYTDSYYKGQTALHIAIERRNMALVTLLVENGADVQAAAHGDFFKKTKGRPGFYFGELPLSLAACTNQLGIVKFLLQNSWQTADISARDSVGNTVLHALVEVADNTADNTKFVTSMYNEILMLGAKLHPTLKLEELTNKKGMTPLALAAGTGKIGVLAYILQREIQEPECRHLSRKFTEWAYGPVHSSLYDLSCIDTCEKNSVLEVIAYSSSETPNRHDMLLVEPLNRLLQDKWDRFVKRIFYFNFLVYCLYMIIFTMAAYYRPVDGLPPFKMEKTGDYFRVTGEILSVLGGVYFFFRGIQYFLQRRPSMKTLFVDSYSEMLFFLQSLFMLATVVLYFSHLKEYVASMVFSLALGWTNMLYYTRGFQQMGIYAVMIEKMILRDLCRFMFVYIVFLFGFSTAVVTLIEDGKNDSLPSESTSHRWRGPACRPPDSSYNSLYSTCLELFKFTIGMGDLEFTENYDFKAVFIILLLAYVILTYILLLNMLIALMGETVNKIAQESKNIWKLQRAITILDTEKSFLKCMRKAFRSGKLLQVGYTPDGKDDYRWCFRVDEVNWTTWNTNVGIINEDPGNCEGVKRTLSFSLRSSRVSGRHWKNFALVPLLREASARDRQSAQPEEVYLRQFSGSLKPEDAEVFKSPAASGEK
Procedure, shortened: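 Calcium influx kinetics via Fluo-8 (480/520 nm) in TRPV1-expressing cells, 2000/well cultured overnight at 35.5C. Compound-alone read 3 min (agonist phase), followed by EC20 capsaicin challenge for 2 min (enhancer phase).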

[5] = biological target: Thyrotropin receptor (Homo sapiens) (UniProt P16473); experiment: qHTS Assay for Antagonists of the Thyroid Stimulating Hormone Receptor (AID 488980); settings: TSHR-expressing cells, cAMP antagonist read-out; series mostly up to 57.5 µM
Sequence of Thyrotropin receptor (Homo sapiens) (P16473 whole entry, looked up): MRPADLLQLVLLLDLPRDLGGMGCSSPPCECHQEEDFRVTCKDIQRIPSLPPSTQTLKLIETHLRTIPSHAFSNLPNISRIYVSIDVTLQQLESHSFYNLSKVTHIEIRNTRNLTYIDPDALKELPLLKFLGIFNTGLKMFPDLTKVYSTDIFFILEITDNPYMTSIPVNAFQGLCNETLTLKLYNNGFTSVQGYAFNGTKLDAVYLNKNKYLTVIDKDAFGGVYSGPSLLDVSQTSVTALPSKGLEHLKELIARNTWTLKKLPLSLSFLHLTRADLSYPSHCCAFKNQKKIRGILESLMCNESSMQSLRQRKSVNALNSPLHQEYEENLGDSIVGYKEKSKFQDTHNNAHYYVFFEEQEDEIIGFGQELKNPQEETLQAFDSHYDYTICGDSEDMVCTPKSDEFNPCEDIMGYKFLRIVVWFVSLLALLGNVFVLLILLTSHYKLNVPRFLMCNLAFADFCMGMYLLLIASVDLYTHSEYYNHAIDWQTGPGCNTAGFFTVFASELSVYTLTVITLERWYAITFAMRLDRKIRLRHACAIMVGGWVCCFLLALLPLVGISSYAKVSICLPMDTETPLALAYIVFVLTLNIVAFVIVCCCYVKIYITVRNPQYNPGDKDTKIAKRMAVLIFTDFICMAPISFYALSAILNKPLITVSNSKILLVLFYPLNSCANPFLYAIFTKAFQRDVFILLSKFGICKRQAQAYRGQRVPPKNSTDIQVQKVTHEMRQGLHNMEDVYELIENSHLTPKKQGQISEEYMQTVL
Procedure, shortened: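 Inhibition of TSH-stimulated cAMP accumulation was quantified by homogeneous time-resolved FRET in TSHR-transfected HEK293 cells. Agonist: TSH, 4 nM final (EC80).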

[6] = biological target: D(1A) dopamine receptor (Homo sapiens) (UniProt P21728); experiment: HTS Assay for Allosteric Agonists of the Human D1 Dopamine Receptor: Primary Screen for Agonists (AID 488981); settings: Inducible HEK293 T-REx D1 cells, calcium-flux fluorescence, 180 s kinetic; series mostly up to 41.8 µM; further: potency means the concentration at half of the fitted maximal effect
Sequence of D(1A) dopamine receptor (Homo sapiens) (P21728 whole entry, looked up): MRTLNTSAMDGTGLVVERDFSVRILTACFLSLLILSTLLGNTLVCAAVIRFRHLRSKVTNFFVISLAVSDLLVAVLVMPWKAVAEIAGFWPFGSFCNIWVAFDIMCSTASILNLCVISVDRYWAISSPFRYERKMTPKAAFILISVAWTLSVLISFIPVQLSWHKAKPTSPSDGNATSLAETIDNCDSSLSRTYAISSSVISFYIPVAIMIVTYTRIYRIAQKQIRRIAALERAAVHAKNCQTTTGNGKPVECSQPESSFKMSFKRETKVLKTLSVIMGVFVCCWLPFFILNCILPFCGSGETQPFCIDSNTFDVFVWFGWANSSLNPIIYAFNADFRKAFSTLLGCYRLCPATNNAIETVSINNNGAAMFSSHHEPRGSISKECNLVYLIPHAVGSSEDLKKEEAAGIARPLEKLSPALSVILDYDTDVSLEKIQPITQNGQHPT
Procedure, shortened: (§1)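 Calcium flux in an inducible, force-coupled HEK293 Trex D1 line (overnight at 30 C): agonist mode is the 180 s kinetic read after compound; potentiator mode is the following 180 s read after dopamine at EC20.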

[7] = biological target: D(1A) dopamine receptor (Homo sapiens) (UniProt P21728); experiment: HTS Assay for Allosteric Agonists of the Human D1 Dopamine Receptor: Primary Screen for Potentiators (AID 488982); settings: HEK293 T-REx D1 inducible cells, calcium flux, kinetic fluorescence; series mostly up to 8.37 µM
Procedure, shortened: as §1

[8] = biological target: D(1A) dopamine receptor (Homo sapiens) (UniProt P21728); experiment: HTS Assay for Allosteric Agonists of the Human D1 Dopamine Receptor: Primary Screen for Antagonists (AID 488983); settings: D1 receptor cell assay, antagonist mode, qHTS titration; series mostly up to 41.8 µM;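 further: calcium flux response to an EC80 dopamine challenge measured with no-wash dye; nearly all actives have a fitted effect of over 65% in size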
Procedure, shortened: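 Calcium flux readout, no-wash dye, inducible HEK293 T-REx D1 line (force-coupled). Compound added after 10 s baseline, 180 s kinetic read; then dopamine at EC80, further 180 s read.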

[9] = Validation screen for small molecules that induce genotoxicity in human embryonic kidney (HEK293T) cells expressing luciferase-tagged ELG1 (AID 493106); settings: luminescence; series mostly up to 46.1 µM
Procedure, shortened: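 qHTS format; 2,000 HEK293T ELG1-luc cells/well; 23 nL compound via pin tool; 16 hr, 37 °C/5% CO2; ONE-Glo, 30 min RT; luminescence read.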

[10] = biological target: Tyrosyl-DNA phosphodiesterase 1 (Homo sapiens) (UniProt Q9NUW8); experiment: Confirmation Assay for Inhibitors of Tyrosyl-DNA Phosphodiesterase (TDP1) (AID 489007); settings: recombinant human TDP1 enzymatic activity, dose-response; further: potency means the concentration at half of the fitted maximal effect; nearly all actives have a fitted effect of over 40% in size
Sequence of Tyrosyl-DNA phosphodiesterase 1 (Homo sapiens) (Q9NUW8 whole entry, looked up): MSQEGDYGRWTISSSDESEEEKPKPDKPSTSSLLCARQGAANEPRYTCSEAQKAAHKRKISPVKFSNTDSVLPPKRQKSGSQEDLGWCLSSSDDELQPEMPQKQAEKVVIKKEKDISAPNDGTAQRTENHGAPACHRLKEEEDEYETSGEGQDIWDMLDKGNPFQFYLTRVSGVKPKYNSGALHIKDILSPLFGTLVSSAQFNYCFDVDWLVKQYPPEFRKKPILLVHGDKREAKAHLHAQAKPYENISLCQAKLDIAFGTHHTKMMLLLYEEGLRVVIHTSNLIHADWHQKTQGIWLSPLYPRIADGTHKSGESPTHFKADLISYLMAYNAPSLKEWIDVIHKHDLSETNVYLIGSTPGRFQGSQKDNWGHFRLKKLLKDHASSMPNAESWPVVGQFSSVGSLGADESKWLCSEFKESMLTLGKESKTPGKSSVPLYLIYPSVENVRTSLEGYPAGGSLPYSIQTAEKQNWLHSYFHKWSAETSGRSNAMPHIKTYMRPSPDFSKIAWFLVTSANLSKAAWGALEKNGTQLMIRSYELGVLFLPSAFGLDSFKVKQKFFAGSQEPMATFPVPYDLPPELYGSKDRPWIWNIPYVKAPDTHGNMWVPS
Procedure, shortened: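 AlphaScreen read-out: streptavidin donor and anti-FITC acceptor beads (10 ug/ml) bind intact substrate, so Tdp1 removal of tyrosine-FITC lowers signal. Enzyme 1 nM, substrate 15 nM, 5 min reaction at room temperature after 15 min compound preincubation.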

Measured: Potency

Cc1nnc2n1-c1ccc(Cl)cc1C(c1ccccc1)=NC2
inactive: [1]

COC(=O)C(c1ccccc1)C1CCCCN1 (centres undefined)
inactive: [1]

NCCc1ccc(O)cc1
not listed: [1] | [10]
inactive: all other assays above

O=C1Nc2ccc(Cl)cc2C(c2ccccc2Cl)=NC1O (centres undefined)
inactive: [1]

Clc1ccc(C(c2ccc(Cl)cc2)C(Cl)(Cl)Cl)cc1
inactive: [1]

O=c1[nH]oc2c1CCNC2
not listed: [1] | [10]
inactive: all other assays above

C[C@]12CC[C@@H]3c4ccc(OC(=O)N(CCCl)CCCl)cc4CC[C@H]3[C@@H]1CC[C@@H]2O
inactive: [1]

Clc1ccc2c(c1)C(c1ccccc1)=NCc1nncn1-2
inactive: [1]

CCCCCCCCCC(=O)O[C@H]1CC[C@H]2[C@@H]3CCC4=CC(=O)CC[C@@H]4[C@H]3CC[C@]12C
inactive: [1]

CCC(C)(C)c1ccc(O)cc1
inactive: [1]

Cc1ncsc1CCCl
inactive: [2] | [3] | [6] | [8] | [1] | [9]

CN(C)C(=O)Oc1ccc[n+](C)c1
active: [2] 0.0067 µM

CC(C)c1cccc(C(C)C)c1O
not listed: [1] | [8] | [10]
inactive: all other assays above

CC(C)N(CCC(C(N)=O)(c1ccccc1)c1ccccn1)C(C)C (centres undefined)
not listed: [1] | [10]
inactive: all other assays above

C=C(C)[C@H]1CN[C@H](C(=O)O)[C@H]1CC(=O)O
not listed: [10]
inactive: all other assays above

COC1CC(=C(c2cccs2)c2cccs2)C[N+](C)(C)C1 (centres undefined)
inactive: [1]

CC(C)C[C@H]1C(=O)N2CCC[C@H]2[C@]2(O)O[C@](NC(=O)[C@@H]3C=C4c5cccc6[nH]c(Br)c(c56)C[C@H]4N(C)C3)(C(C)C)C(=O)N12
inactive: [7] | [9]

O=C1c2ccccc2C(=O)C1C(=O)C(c1ccccc1)c1ccccc1
inactive: [1]

O=C(CCCN1CCC2(CC1)C(=O)NCN2c1ccccc1)c1ccc(F)cc1
active: [6] 12.6 µM
inactive: [3] | [5] | [7] | [9]

CC(=O)N1CCN(c2ccc(OC[C@H]3CO[C@](Cn4ccnc4)(c4ccc(Cl)cc4Cl)O3)cc2)CC1
inactive: [9]
active: [2] 39.8 µM

CCCCC/C=C\C/C=C\C/C=C\C/C=C\CCCC(=O)NCC(=O)O
active: [2] 44.7 µM | [10] 28.2 µM
not listed: [1] | [5]
inactive: all other assays above

Nc1nc(N)nc(NC2CC2)n1
inactive: [1]

COc1ccc2c(c1OC)C(=O)O[C@H]2[C@@H]1c2cc3c(cc2CCN1C)OCO3
not listed: [1] | [4] | [10]
inactive: all other assays above

CNC(C)(C)Cc1ccccc1
inactive: [1]

CC(NC(C)(C)C)C(=O)c1cccc(Cl)c1 (centres undefined)
inactive: [2] | [3] | [4] | [6] | [8] | [9]

O=P1(N(CCCl)CCCl)NCCCO1 (centres undefined)
active: [2] 0.006 µM
not listed: [1] | [10]
inactive: all other assays above

CC(C)(C)NCC(O)c1ccccc1Cl (centres undefined)
not listed: [10]
inactive: all other assays above

CN1C[C@H](C(=O)N[C@]2(C)O[C@@]3(O)[C@@H]4CCCN4C(=O)[C@H](Cc4ccccc4)N3C2=O)C=C2c3cccc4[nH]cc(c34)C[C@H]21
inactive: [1]

C[C@]12CCC(=O)C=C1CC[C@@H]1[C@@H]2CC[C@]2(C)C(=O)CC[C@@H]12
inactive: [4] | [5] | [1]

O=C(O)CCCc1ccc(N(CCCl)CCCl)cc1
not listed: [1] | [10]
inactive: all other assays above

CN1C(=O)CCS(=O)(=O)C1c1ccc(Cl)cc1 (centres undefined)
not listed: [1] | [10]
inactive: all other assays above

Nc1ccc([As](=O)(O)O)cc1
inactive: [1]

CCC1(c2ccc(N)cc2)CCC(=O)NC1=O (centres undefined)
not listed: [1] | [5] | [10]
inactive: all other assays above
